# These entries were drawn from the full list.
# aSyn 5UTR act = Activators via SNCA 5'UTR binding, MLPCN; activity score, % (tested at 7.5 µM), hits read low; 300,000 compounds, 7.1% hits; AID 1814; alpha-synuclein 5'UTR reporter, activators screen; in the data active means activity score below about -60%
# Active calls of the source: *.
SMILES,aSyn 5UTR act
O=C(O)c1ccc(-c2nc(-c3ccc(Cl)cc3)cs2)cc1,-173.4*
Cc1ccccc1-c1noc(-c2cccs2)n1,-250.6*
Cc1cccc(-n2nnc(C(=O)N3CCc4ccccc4C3)c2N)c1,-71.3*
COc1ccc(-c2nnc(-c3cccnc3)o2)cc1,-111.5*
O=C1c2ccc3c4c(ccc(c24)C(=O)N1c1cccc(O)c1)C(=O)N(c1cccc(O)c1)C3=O,68.1
O=C(NCCCn1ccnc1)c1cc(-c2cccc(O)c2)on1,-64.6*
O=C(Nc1nnc(C(F)(F)F)s1)c1ccc(Br)s1,-75.5*
Fc1ccc(Cc2nnc(-c3cccs3)o2)cc1,-114.1*
Cc1cc(-c2ccc(N3CCOCC3)cc2)nc2ccccc12,-307.5*
CCN1CCN(Cc2ccc(OCc3ccccc3)c(OC)c2)CC1,-89.6*
CC(C)OC(=O)CSc1nc2cc3c(cc2cc1C#N)OCO3,-149.1*
Cc1cccc(-c2nc(C#N)c(NCC3CCCO3)o2)c1 (stereo not drawn),-112.0*
Clc1ccccc1-c1ncc(-c2ccccc2)o1,-143.0*
Cc1ccc(C(=O)COC(=O)c2cccs2)cc1,-114.5*
CSc1cccc(NC(=O)c2cccc3cccnc23)c1,-134.1*
O=C(Nc1nc2ccccc2[nH]1)c1ccc(Br)o1,-131.8*
O=C(/C=C/c1ccccc1)NC(=S)NNC(=O)c1cnccn1,86.6
Oc1ccc(N=Cc2ccc(OCc3ccccc3)cc2)cc1,-92.1*
CC(=O)c1cc(C#N)c(SCc2ccc(F)cc2)nc1C,-98.2*
O=C(Nc1cccc(Cl)c1)Nc1ccc2nccnc2c1,-163.2*
Cc1[nH]c2ccccc2c(=O)c1CN(C)Cc1ccccc1,-89.1*
CC(=O)Oc1cc(OC(C)=O)c2c(=O)c(-c3ccc4c(c3)OCCCO4)c(C)oc2c1,-88.2*
COc1ccc(-c2noc(CCCC(=O)NC3CCCC3)n2)cc1,62.4
CC(C)(C)C(=O)Cn1ncc(N2CCCC2)c(Br)c1=O,-71.5*
Cc1cc(NC(=O)CCC2CCCC2)no1,-65.2*
SMILES,aSyn 5UTR act
CSc1ccc(/C=C/C(=O)c2ccc(O)cc2)cc1,-172.0*
Cc1ccc(C(=O)N/N=C/c2cccc(OC(=O)/C=C/c3ccco3)c2)cn1,-99.6*
CCOC(=O)c1sc(NC(=O)c2cncc(Br)c2)nc1C,-105.4*
CC(C)c1ccc(O)c(NC(=S)NC(=O)c2ccc3c(c2)OCO3)c1,-124.0*
Cn1cccc1/C=C1\SC(=O)N(c2ccc(O)cc2)C1=O,-143.8*
CCCSc1nsc(NC(=O)CC)n1,-134.7*
Nc1ccc(S(=O)(=O)Nc2nccc(/C=C/c3ccccc3F)n2)cc1,-65.0*
COc1cccc(/C=N/NC(=O)NC2CCCCC2)c1O,-96.6*
Cc1nc(C(=O)Nc2ccccc2)sc1C(=O)Nc1ccccc1,-166.2*
COCc1nc2oc3ccc(F)cc3c(=O)c2cc1C(=O)OC,-108.3*
CC1Oc2ccccc2C=C1/C=N/Nc1ccc(C(=O)O)cc1 (stereo not drawn),-95.1*
Cc1cc(O)c(C(=O)Cc2csc(C)n2)c(O)c1,-131.7*
O=C(N/N=C1\CCCCc2ccccc21)c1ccccn1,-91.8*
O=C(NCCC1=CCCCC1)c1coc(=O)c(Br)c1,-65.4*
Cn1c2ccccc2c(=O)c2cc(C#Cc3ccccn3)ccc21,-127.0*
S=C(Nc1ccc(Br)cc1Cl)N1CCCC1,-90.7*
O=C(NC1CCCCC1)C(=O)c1c[nH]c2ccccc12,-115.3*
O=C(CCc1nnc(CCCc2ccccc2)o1)NC(C1CC1)C1CC1,-145.9*
[O-][n+]1onc2c1CCc1nnccc1-2,-85.5*
O=C(CC1=NCCNC(c2ccccc2)C1)c1ccccc1O (stereo not drawn),-145.2*
CCc1nc(-c2ccc(-c3ccc(OC)cc3)nc2OC)no1,-132.4*
Cc1nn(-c2ccccc2)c2sc(C(=O)N3CCOCC3)cc12,-86.6*
CC(C)Cc1nnc(NC(=O)c2ccc([N+](=O)[O-])cc2)s1,-95.0*
COc1ccc(/C=N/NC(=O)c2ccoc2C)cc1CN1CCN(c2ccc(F)cc2)CC1,-79.5*
O=C(Nc1nc2c(s1)COc1ccccc1-2)c1cccs1,-104.3*
SMILES,aSyn 5UTR act
COc1cc(/C=N/NC(=O)c2ccncc2)ccc1OCC(=O)Nc1ccccc1,-100.2*
CCOC(=O)c1c(CNc2ccncc2)n(C)c2cc(Br)c(O)cc12,-61.8*
COc1ccc(C(=O)Nc2cc(Cl)ccc2OC(=O)c2ccc(OC)cc2)cc1,-157.5*
COC(=O)N/N=C/c1ccc(-c2cc(Cl)cc(Cl)c2)o1,52.0
CCNc1nc(-c2ccc(OC(F)F)cc2)c(C)s1,-72.0*
Cc1ccc(-c2nc(C(=O)NCCCN3CCOCC3)cc3c2[nH]c2ccccc23)cc1,-64.5*
Cc1nc(Nc2nc3ccccc3o2)nc2c1CCC2,71.1

# Compound activity (PubChem)
